# Assay outcomes as filed in PubChem.
# This is a sample that favours compounds with a hit; in the whole collection about 4.8% have one here.
# NR1D1 modulator – modulators of Rev-erb alpha DNA binding, primary screen, biochemical, FITC-DNA, fluorescence polarization, uHTS; 0.79% of 370,000 active; activity, % at 10 µM; AID 1259318, 2017; Rev-erbα–FITC-DNA binding, 90 min;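 active means activity above about 14%, limit read from the data; passing the limit was not always enough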;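 further: 0% = DMSO wells with 35 nM protein and 100% = DMSO wells with 750 nM protein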
# hgDAF12 agonist – H. glycines DAF-12 receptor agonists, primary screen, cell-based, luminescence, HEK293, GAL4 fusion, UAS-luciferase. Nuclear hormone receptor DAF-12 (Heterodera glycines), GAL4 fusion. HEK293 GAL4-hgDAF12 UAS-luciferase reporter, agonist luminescence; normalized to butyrate control. activation, % at 6.8 µM. 1.8% of 370,000 active. AID 687014, 2013;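 active means activation above a cutoff set at the mean of all screened compounds plus 3 SD, cut at about 10% in these data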;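 further: 0% = DMSO wells and 100% = sodium butyrate wells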
# hcDAF-12 act – H. contortus DAF-12 nuclear receptor activators, primary screen, cell-based, luminescence, HEK293, lit1-tk-luc reporter | HEK293 hcDAF-12 lit1-tk-luc reporter; 0% DMSO, 100% Δ7-dafachronic acid | activation, % at 6.8 µM | 1.4% of 370,000 active | AID 652067, 2013;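 active means activation above the mean of all tested compounds plus 3 SD, cut at about 5.5% in these data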;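 further: 100% = response to 3 µM Δ7-dafachronic acid high control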
# ssDAF12 agonist – S. stercoralis DAF-12 nuclear receptor activators, primary screen, cell-based, luminescence, HEK293, GRIP1 co-expression, lit1-tk-luc. Nuclear hormone receptor DAF-12 (Strongyloides stercoralis). 1% of 370,000 active. HEK293 ssDAF-12/GRIP1 lit1-tk-luc reporter; % of 3 µM dafachronic acid response. AID 652126, 2013. activation, % at 6.8 µM;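 active means activation above the mean over all tested compounds plus 3 SD, cut at about 0.9% in these data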;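 further: 0% = DMSO-only wells and 100% = 3 µM delta7-dafachronic acid wells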
# DAX1 inh-1 – DAX1 (NR0B1) inhibitors, primary screen, cell-based, HEK293, Gal4-DAX1, luciferase luminescence. Nuclear receptor subfamily 0 group B member 1 (Homo sapiens), P51843. HEK293 Gal4-DAX1 luciferase reporter. inhibition, % at 6.75 µM. 0.99% of 340,000 active. AID 504766, 2011;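 active means inhibition above the mean over all tested compounds plus 3 SD, cut at about 4.2% in these data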;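 further: 0% = DAX1-transfected cells with DMSO and 100% = empty-vector control cells with DMSO; inhibition shows as a rise in luminescence from relieved DAX1 repression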
# Target sequence (P51843 207-470 limits assumed): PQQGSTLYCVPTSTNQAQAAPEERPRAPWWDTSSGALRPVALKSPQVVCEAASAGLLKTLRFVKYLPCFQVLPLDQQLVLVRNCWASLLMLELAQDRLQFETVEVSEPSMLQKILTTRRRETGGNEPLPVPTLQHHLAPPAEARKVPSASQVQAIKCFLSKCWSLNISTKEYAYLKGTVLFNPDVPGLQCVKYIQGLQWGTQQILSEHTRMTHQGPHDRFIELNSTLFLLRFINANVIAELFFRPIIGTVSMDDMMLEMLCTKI
# DAX1 inh-2 – DAX1 (NR0B1) inhibitors on StAR promoter, primary screen, cell-based, luminescence, SF-1 (NR5A1), full-length DAX-1. HEK293T StAR-luciferase reporter, SF-1/DAX-1 repression relief. inhibition, % at 6.8 µM. 1.1% of 370,000 active. AID 652010, 2013;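 active means inhibition above the mean over all tested compounds plus 3 SD, cut at about 3.6% in these data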;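 further: 0% = DAX-1 cells with DMSO and 100% = cells lacking DAX-1 with DMSO; higher inhibition means more luminescence from relief of DAX-1 repression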
# Starred values were filed as active, the others as inactive; . = no result shown.
SMILES,NR1D1 modulator,hgDAF12 agonist,hcDAF-12 act,ssDAF12 agonist,DAX1 inh-1,DAX1 inh-2
NC(Cc1ccc(Cl)cc1)c1csc(Nc2ccc(S(N)(=O)=O)cc2)n1 (stereo unspecified),2,-1,0,-1,.,4.3*
[O-]C(=C(C(=S)Nc1cccc2ccccc12)[n+]1ccccc1)c1ccc2c(c1)OCCO2,.,.,.,.,-4,.
FC(F)(F)c1ccccc1CN1CCCc2nc(-c3ccccc3)ccc21,0,0,0,-1,.,1
CCN(CC(=O)NCc1ccncc1)S(=O)(=O)c1ccccc1,2,-2,-2,-1,2,1
Cc1occc1-c1nnc(SCC(=O)NCCc2ccccc2)o1,-2,4,-2,0,1,0
COC(=O)c1cccc(C(=O)N2CCCC(C(=O)c3cccc(OC(C)C)c3)C2)c1 (stereo unspecified),1,0,5.8*,0,0,-1
COc1cccc(/C=C2\CC3(OC(=O)c4ccc(F)cc4)CCCN2C3)c1 (stereo unspecified),1,-1,1,-1,.,1
O=C(N/N=C/c1ccc2c(c1)OCO2)c1cccnc1,-3,5,0,0,1,0
O=C(N[C@H](C(=O)N1CCC[C@H]1C(=O)NCc1ccccc1)c1ccccc1)C1CCCC1,-3,2,-1,-1,.,1
CC[C@H]1CN2CCc3cc(OC)c(OC)cc3C2C[C@@H]1CC1NCCc2cc(OC)c(OC)cc21 (stereo partly specified),3,.,.,.,.,.
CCOC(=O)N1CCN(C(=O)CSC2=NS(=O)(=O)c3cc(F)ccc3N2)CC1,2,1,2,-1,4.8*,0
COc1ccc(C(C#N)N2N=C(C)CC2c2ccccc2)cc1OC (stereo unspecified),-9,-2,0,0,0,0
CC(=O)N(/C=C1\SC(=S)N(c2ccccc2)C1=O)c1ccccc1,10,-2,0,1.9*,0,0
c1ccc2c(c1)Nc1cc3ccccc3cc1S2,-3,7,6.5*,0,1,0
COc1cc([C@@H]2c3cc4c(cc3C(O[C@@H]3O[C@@H]5CO[C@@H](c6cccs6)OC5[C@H](O)[C@H]3O)C3COC(=O)[C@@H]32)OCO4)cc(OC)c1O (stereo partly specified),2,.,.,.,.,.
CCCCOC(=O)Nc1ccc(N2CCOCC2)cc1,-3,6,2,-1,3,1
CCN(CCN1CCCC1)C(=O)c1cc(COc2ccccc2SC)on1,2,1,3,-1,1,0
CN(CC(=O)NCc1ccco1)S(=O)(=O)c1ccc2c(c1)n(C)c(=O)c(=O)n2C,-2,0,-1,-1,0,0
CCN(CC)C(=O)c1cc(-c2ccc(Br)cc2)on1,0,11*,1,0.9*,2,2
C=CCn1c(=O)c(C(=O)Nc2ccccc2O)c(O)c2ccccc21,-1,1,3,1.0*,1,0
COc1ccc(-c2nnn(Cc3ccccc3F)n2)cc1,2,12*,2,0,3,0
O=C(NC1CCCCN(Cc2cccc(C(F)(F)F)c2)C1=O)c1ccc(Cl)c(Cl)c1 (stereo unspecified),3,-1,-2,-2,.,-1
COC(=O)CCCCCCCCC(=O)Nc1nc2ccccc2s1,0,1,0,-1,0,0
CCCCOC(=O)c1nnc(-c2ccccc2)o1,-3,-2,0,-2,5.1*,0
COc1ccc(NC(=O)c2ccc(C)cc2)c(OC)c1,2,12*,4,0,1,1
SMILES,NR1D1 modulator,hgDAF12 agonist,hcDAF-12 act,ssDAF12 agonist,DAX1 inh-1,DAX1 inh-2
CCOC(=O)c1ccc2nc(NC(=O)c3cccs3)sc2c1,19,12*,5,0,4.8*,3
NC(=O)CCn1c(C(=O)c2cccc([N+](=O)[O-])c2)c2ccccc2[n+]1[O-],0,1,3,1.1*,0,1
COc1ccc2oc(=O)c(C(=O)Nc3ccccc3C)cc2c1,-2,12*,4,0,3,2
CN(C)/C=C/C(=O)c1cccc(Oc2ncccn2)c1,-10,-4,1,-1,4.6*,0
O=C(NCCc1ccccn1)c1ccc2c(c1)ncn2C1CCCCC1,6,3,1,0,.,0
O=C(O)c1ccc(/C=N/Nc2ccc(C(F)(F)F)cn2)cc1,-6,19*,6.0*,3.4*,1,4.2*
CC[C@@H](CCCCCCCn1ccc2ccccc21)CCC(=O)N(c1ccccc1)c1ccccc1,-2,2,-2,0,.,0
COCCNc1ccc(N2C(=O)C3CCCCC3C2=O)cc1[N+](=O)[O-] (stereo unspecified),2,3,-2,-1,4.6*,0
CC(C)c1ccc(N(C(=O)c2ccco2)C(C(=O)NC2CCCC2)c2ccncc2)cc1 (stereo unspecified),-6,10*,4,0,1,1
CCOc1ccc(Oc2c(Cl)cnn(Cc3cccc4ccccc34)c2=O)cc1,-3,0,-1,-1,.,1
O=C(O)Cc1sc(Nc2cccc3ccccc23)nc1-c1ccccc1,4,-2,1,0,0,4.3*
CCOC(=O)C1(CC2CC2)CCN(C(=O)c2ocnc2C)CC1,3,3,1,0,4.3*,0
CCCSc1nnc2nc(C)cc(C)n12,-2,1,-3,-1,4.7*,1
COc1ccc(C(CNC(=O)c2cccc(S(=O)(=O)Nc3ccc(F)cc3)c2)N2CCCC2)cc1 (stereo unspecified),8,-2,-2,0,-1,3.6*
C=CCNc1oc(/C=C/c2ccccc2)nc1C#N,-3,9,5,0.9*,3,3.9*
Cc1ccc(C(=O)N/N=C\C=C\c2ccc(Br)cc2)cn1,6,1,6.5*,1.0*,0,0
COc1cccc(NS(=O)(=O)NC(=O)c2c[nH]c3ccccc23)c1,-1,1,0,-1,0,0
CCOC(=O)c1ccc(-c2ccc3c(c2)CCC3)nc1C,-3,10,5.6*,0,2,2
O=c1c2cc3cc(Cl)ccc3nc2ncn1CCc1c[nH]c2ccccc12,6,5,6,1.5*,.,1
